An excerpt weighted towards active compounds, which were near 17% of everything screened.
TGFb SMAD3 inh = blocks TGF-b signaling; HepG2 CAGA-GFP TGF-b/SMAD3 reporter, GFP fluorescence, 18 h; TGF-beta stimulated, 500 pg/mL final; Potency, µM (titrated, usually from 46.1 µM), most hits filed as inhibitors; 410,000 tested, 1.2% active; AID 588855; further: nearly all actives have a fitted effect of over 65% in size
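Inhibition of TGF-beta-driven CAGA-GFP reporter expression in HEPG2 cells is measured by cellular GFP fluorescence after 18 h stimulation with 500 pg/mL recombinant TGF-beta in 1% FBS medium at 37 degrees C.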
DT40 TDP1 CPT = growth inhibition of DT40 Tdp1-/-;hTDP1 cells with camptothecin (screen for TDP1 inhibitors); chicken DT40 Tdp1-/-;hTDP1 cells + 20 nM CPT, ATP luminescence, 48 h; Potency, µM (series often up to 46.2 µM), hits mostly inhibitors; 420,000 tested, 12% active; AID 686979; further: nearly all actives have a fitted effect of over 55% in size
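Cell growth measured by CellTiter-Glo luminescence after a minimum 48 h, 37 C compound exposure with 20 nM CPT in Tdp1-knockout DT40 cells stably expressing hTDP1, seeded 400/well; qHTS titration format.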
HepG2 viability = counter-screen for TGF-b inhibitors: cytotoxicity in HepG2 cells. AID 588856. Potency, µM (top dose mostly 46.1 µM), hits mostly cytotoxic. HepG2 CAGA-GFP viability, ATP luminescence, 18 h. 410,000 tested, 0.76% active
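CellTiter-Glo luminescence gave cytotoxicity after 18 hours at 37 degrees C. The cells were HepG2 CAGA-GFP in 1% FBS DMEM, stimulated with 500 pg/mL TGF-beta after compound addition. %Activity was normalised to no-cell wells (complete cell-killing) and DMSO (no toxicity), and curves were fitted and classified.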
HT1080NT lethal = kills 2HG-producing HT-1080-NT fibrosarcoma cells; HT-1080-NT fibrosarcoma viability, CellTiter-Glo ATP luminescence, 48 h; Potency, µM (highest dose often 46.1 µM), hits mostly cytotoxic; 360,000 tested, 1.6% active;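 further: NT is the 2HG producing partner of a matched IDH1 knockdown line; nearly all actives have a fitted effect of over 55% in size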
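Compounds were tested in concentration-response format on HT-1080-NT cells for 48 hours at 37 degrees C. Cell viability came from CellTiter-Glo luminescence; curves were classified by r2, response magnitude and activity.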
HT1080 IDH1KD tx = toxicity to HT-1080 IDH1 knockdown cells (counter line); HT-1080 IDH1 knockdown viability, ATP luminescence, 48 h; Potency, µM (doses to about 46.1 µM), usual class: cytotoxic; 360,000 tested, 2% active; AID 686971
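Viability of IDH1-knockdown HT-1080 fibrosarcoma cells was assessed by CellTiter-Glo after 48 h at 37 °C with titrated compound; concentration-effect curves were classified by fit quality and response size.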
TDP1 cell noCPT = qHTS for Inhibitors of human tyrosyl-DNA phosphodiesterase 1 (TDP1): qHTS in cells in absence of CPT | DT40 Tdp1-/- hTDP1 cells, no CPT, ATP luminescence, 48 h | Potency, µM (doses to about 46.2 µM), hits mostly inhibitors | 420,000 tested, 15% active | AID 686978, 2013; further: nearly all actives have a fitted effect of over 55% in size
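Compound effects on proliferation are scored in DT40 Tdp1-/-;hTDP1 cells in the absence of CPT. ATP levels (CellTiter-Glo luminescence) are recorded after a ≥48 hr, 37 °C incubation.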
Each line names hits and unclear results; the compound was inactive in the other large screens; ! = not confirmed by another sample. The call rests on the fitted dose curve; in most records, active means well fitted curve in the direction sought with a large enough effect; inconclusive means small, poorly fitted or top-dose-only effect, or another doubt; inactive means no such curve, though single readings can be large; an effect the other way counts as inactive or inconclusive.

O=S(=O)(/N=C(/Nc1ccccc1F)c1ccccc1)c1ccccc1	none
O=C(NC(=S)N1CCN(Cc2ccccc2)CC1)c1cccnc1	DT40 TDP1 CPT 16.4µM, TDP1 cell noCPT 20.6µM
CCCCN(c1ccccc1)S(=O)(=O)c1cc2c3c(c1)C(C)C(=O)N3CCC2 (stereo unspecified)	TGFb SMAD3 inh inconclusive, DT40 TDP1 CPT 10µM, TDP1 cell noCPT 29µM (no result: HT1080NT lethal, HT1080 IDH1KD tx)
O=C1c2cccc3cc([N+](=O)[O-])cc(c23)C(=O)N1CCN1CCCC1	TGFb SMAD3 inh 5.01µM, DT40 TDP1 CPT 0.206µM, HT1080NT lethal inconclusive, HT1080 IDH1KD tx 2.31µM, TDP1 cell noCPT 0.13µM
COc1ccc(N(C)C(=O)c2cn(C)c(=O)c3cc(OC)c(OC)cc23)cc1	none
O=S(=O)(c1ccc(F)cc1)N1CCC(n2c(C(F)(F)F)nc3cccnc32)CC1	DT40 TDP1 CPT 12µM (no result: HT1080NT lethal, HT1080 IDH1KD tx)
O=C(NCC(c1cccnc1)N1CCN(c2ccc(F)cc2)CC1)c1ccc(F)cc1 (stereo unspecified)	DT40 TDP1 CPT inconclusive, TDP1 cell noCPT 16µM
CCCCC[C@@H](C)N1C[C@H](COCc2ccccc2)Oc2cc(N3CCC[C@H]3C(N)=O)ccc2S1(=O)=O	DT40 TDP1 CPT 2.9µM, TDP1 cell noCPT 6.5µM (no result: TGFb SMAD3 inh, HepG2 viability)
COc1ccc(-c2[nH]ncc2CNCCCSC)cc1F	HT1080NT lethal inconclusive
Cc1ccc(Nc2nc(N)nc(COC(=O)c3ccc(Br)o3)n2)cc1	TGFb SMAD3 inh inconclusive, DT40 TDP1 CPT inconclusive, TDP1 cell noCPT inconclusive
COc1ccc(S(=O)(=O)N2CCN(CC(=O)Nc3sccc3C(N)=O)CC2)cc1OC	TGFb SMAD3 inh inconclusive, DT40 TDP1 CPT inconclusive, TDP1 cell noCPT 23µM
FC(F)(F)c1ccc(-c2noc(-c3ccccc3Br)n2)cc1	TGFb SMAD3 inh inconclusive, DT40 TDP1 CPT 16µM, TDP1 cell noCPT inconclusive (no result: HT1080NT lethal, HT1080 IDH1KD tx)
COc1ccc(CN2C(=O)N(c3ccc(OC)cc3)C(=O)C2CC(=O)Nc2ccccc2)cc1 (stereo unspecified)	TDP1 cell noCPT inconclusive
Cc1ccc(CN2CCSc3ccc(C(=O)NCC4CCCO4)cc32)cc1 (stereo unspecified)	DT40 TDP1 CPT inconclusive, TDP1 cell noCPT inconclusive
Cc1cc(C)n(C2CC(=O)N(c3cccc(Cl)c3)C2=O)n1 (stereo unspecified)	DT40 TDP1 CPT 15µM, TDP1 cell noCPT inconclusive
CC#CCN(CC#CC)S(=O)(=O)c1ccc(-n2cnnn2)c(OC)c1	TDP1 cell noCPT inconclusive
CCN(CC)CCCNC(=O)c1ccc2c3n(nc2c1)-c1ccc(Cl)cc1CO3	TGFb SMAD3 inh inconclusive, DT40 TDP1 CPT inconclusive, TDP1 cell noCPT 16µM
COc1cc(OC)cc(-c2nnc(NC(=O)c3ccc4c(c3)OCCO4)o2)c1	DT40 TDP1 CPT 10.3µM, TDP1 cell noCPT 8.2µM
COc1ccc(-c2cc3ccc(O)c(CN4CCCC(C)C4)c3oc2=O)cc1OC (stereo unspecified)	none (no result: DT40 TDP1 CPT, HT1080NT lethal, HT1080 IDH1KD tx, TDP1 cell noCPT)
COC(=O)c1[nH]c2ccccc2c1NC(=O)CN1CCCCCC1	DT40 TDP1 CPT inconclusive, TDP1 cell noCPT inconclusive
CCc1ccc([C@@H]2C[C@H]3[C@@H](CN2S(=O)(=O)c2ccc(C)cc2)C(=O)C[C@@H](c2cccc(Cl)c2)N3S(=O)(=O)c2ccc(C)cc2)cc1	TDP1 cell noCPT inconclusive
O=C(Cn1ccc2cc(S(=O)(=O)N3CCCCCC3)ccc21)NCCc1ccccc1Cl	DT40 TDP1 CPT inconclusive, TDP1 cell noCPT inconclusive (no result: HT1080NT lethal, HT1080 IDH1KD tx)
CCCCn1nnnc1C(c1ccnc2ccccc12)N1CCN(C/C=C/c2ccccc2)CC1 (stereo unspecified)	TGFb SMAD3 inh inconclusive, DT40 TDP1 CPT 21µM, HT1080NT lethal inconclusive, TDP1 cell noCPT 21µM
N[C@@H](C(=O)N[C@@H]1C(=O)N2C(C(=O)O)=C(Cl)CC[C@H]12)c1ccccc1	none (no result: TGFb SMAD3 inh, HepG2 viability, HT1080NT lethal, HT1080 IDH1KD tx)
CCN(CC)S(=O)(=O)c1cc(C)c(C)cc1OCC(=O)NC1CCCC1	DT40 TDP1 CPT 15µM, TDP1 cell noCPT 21µM
COc1cc(C(=O)OCCCN2CCCN(CCCOC(=O)c3cc(OC)c(OC)c(OC)c3)CC2)cc(OC)c1OC	DT40 TDP1 CPT 17µM!, HT1080NT lethal inconclusive, HT1080 IDH1KD tx inconclusive, TDP1 cell noCPT 24µM
CCNC(=S)NNC(=O)c1cccn(Cc2ccc(Cl)cc2Cl)c1=O	DT40 TDP1 CPT inconclusive, TDP1 cell noCPT inconclusive
O=c1cc(CN(Cc2ccccc2)Cc2ccccc2)c2c(ccc3ccccc32)o1	TGFb SMAD3 inh inconclusive, DT40 TDP1 CPT 29.1µM, TDP1 cell noCPT inconclusive
CNC(=O)CNC(=O)Nc1ccc(Cl)c(Cl)c1	none

Assay outcomes: PubChem BioAssay, National Center for Advancing Translational Sciences (NCATS)
